Data published in PubChem BioAssay (NCATS).
Results filed as inconclusive are left out. Unmarked numbers belong to inactive results. Calls of active or inactive are those of the source. Calls follow the shape of the dose curve; as a rule, active = well fitted inhibition curve with a large enough effect; inconclusive = small, poorly fitted or top-dose-only effect; inactive = flat fitted curve, though single readings scatter.

System: HaCat
Test: Cytotoxic Profiling of Annotated Libraries Using Quantitative High-Throughput Screening (AID 1296008); also: nearly all actives have a fitted effect of over 60% in size
Conditions: Five cell lines viability, CellTiter-Glo ATP luminescence, 48-72 h; max response: hits give low values
Summary of the method: (§1)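 Cells exposed to compounds for 48 or 72 hr at 37 degrees Celsius. Viability read as ATP-coupled luminescence with CellTiter-Glo after 10 min at room temperature.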
% is scaled to controls: 0 for no effect and ±100 for the full control effect.

Row | SMILES | outcome
1 | Cc1cc(C)c(-n2cc(C)c3c(Cl)nc(C)nc32)c(C)c1 | inactive
2 | O=[N+]([O-])c1ccc(Oc2ccc3c(c2)CCC(c2ccccc2)O3)nc1 (stereo unspecified) | inactive
3 | CC1(C)CC[C@]2(C(=O)O)[C@H](O)C[C@]3(C)C(=CCC4[C@@]5(C)CC[C@H](O[C@@H]6O[C@H](CO[C@@H]7OC[C@H](O)[C@H](O)[C@H]7O[C@@H]7OC[C@H](O)[C@H](O)[C@H]7O)[C@@H](O)[C@H](O)[C@H]6O)C(C)(C)C5CC[C@]43C)[C@@H]2C1 (stereo partly specified) | inactive

System: KB-3-1
Test: as above
Conditions: Five cell lines viability, CellTiter-Glo ATP luminescence, 48-72 h; max response: hits give low values
Summary of the method: as §1

Row | SMILES | max response | outcome
4 | COc1ccc(-c2cnc3c(-c4cccc5ncccc45)cnn3c2)cc1 | -5.9% | –
5 | C/C=C(\C)C(=O)OC1C[C@@]2(COC(C)=O)O[C@H]2/C=C\[C@@]2(C)O[C@@H]2[C@H]2OC(=O)C(COC(C)=O)=C12 (stereo partly specified) | 7.77% | –
6 | COc1ccc(NC(=O)c2ccc(-c3ccc(C(=N)N)cc3C)cc2)cc1N1CCN(C)CC1 | -9.57% | –
7 | C=C1CCCC2(C)CCC(C(C)(C)OC3OC(C)C(O)C(O)C3OC(=O)/C(C)=C\C)CC12 (stereo unspecified) | -8.14% | –
8 | C=C(CCC1C(C)(O)CCC2C(C)(C)C(O)CCC12C)C(O)CO (stereo unspecified) | -9.88% | –
9 | O=C(Nc1ccccc1C(=O)Nc1ccc(CCO)cc1)c1ccc([N+](=O)[O-])cc1 | – | inactive
10 | O=C([C@@H](Cc1cccc(C(F)(F)F)c1)NS(=O)(=O)c1cc(F)c2c(c1)CCNC2)N1CCCC1 | – | inactive
11 | COC(=O)c1ccc2c(c1)[nH]c1ncnc(NCCCN3CCCCC3)c12 | -20.2% | –
12 | CC[C@H](C)/C=C(C)/C=C/C1=CC2=C(Cl)C(=O)[C@](C)(O)[C@H](OC(C)=O)[C@H]2CO1 | -1.44% | –
13 | O=C(Nc1ccc(N(Cc2ccsc2)C(=O)Cn2nnc3ccccc32)cc1)C1CC1 | 6.41% | –
14 | C/C=C(/C)C(=O)OC1C=C2C3C(C)C(C)C(OC(=O)C(C)C(C)O)CC3(C)CCC2(C)C2(C)CC(OC(C)=O)C3C(C)(C)C(O)C(=O)CC3(C)C12 (stereo unspecified) | 5.54% | –
15 | CC(=O)NC[C@H]1CN(c2ccc(N3CCSCC3)c(F)c2)C(=O)O1 | -11.9% | –
16 | Cc1ccc(OC[C@H](O)[C@H](C)NC(C)C)c2c1CCC2 | 5.3% | –
17 | O=C(NCC1CCN(Cc2cccc(Cl)c2)CC1)[C@@H]1CCCN(c2ncnc3c2nc2n3CCCC2)C1 | -6.02% | –
18 | CNCCC(c1cccs1)c1ccc(O)c2ccccc12 (stereo unspecified) | 6.48% | –
19 | CCC/C=C/C(=O)O[C@H]1CC(C)(C)CC2[C@@]13[C@H](O)C[C@]1(C)[C@@]2(CCC2[C@@]4(C)CC[C@H](O[C@@H]5O[C@H](C(=O)O)[C@@H](O)[C@H](O[C@@H]6O[C@H](CO)[C@H](O)[C@H](O)[C@H]6O[C@@H]6O[C@@H](C)[C@H](O)[C@@H](O)[C@H]6O[C@@H]6OC[C@](O)(CO)[C@H]6O)[C@H]5O[C@@H]5O[C@H](CO)[C@H](O)[C@H](O)[C@H]5O)C(C)(C)C4CC[C@]21C)O[C@H]3O (stereo partly specified) | – | inactive
20 | C=C1CC2OC(=O)C(=C)C2C(O)/C=C(\C)CCC1O (stereo unspecified) | 5.02% | –
21 | C[C@@H](NC(=O)c1ccc(C#Cc2cccc(F)c2)cn1)C(C)(C)O | 7% | –
22 | CN(C)CCOc1cc(NS(=O)(=O)c2c(Cl)cc(C(F)(F)F)cc2Cl)ccc1Cl | -11% | –

Row | SMILES | max response | outcome
23 | CC(=O)O[C@@H]1CC[C@@]2(C)[C@H](CC[C@@H]3[C@@H]2C[C@H](OC(C)=O)[C@]2(C)[C@@H](C(C)=O)CC[C@@H]32)C1 | -28.9% | –
24 | CC1=C2C[C@@]3(C)C(CCC[C@@H]3C)C(O)C2OC1=O (stereo partly specified) | 5.15% | –
25 | CNCCCC1(c2ccccc2)OC(C)(C)c2ccccc21 (stereo unspecified) | -1.28% | –
26 | O=S1(=O)CCN(Cc2cc(NCC3CCOCC3)c3[nH]c(-c4ccccc4)cc3c2)CC1 | 4.46% | –
27 | CCCNCCc1ccc(NS(=O)(=O)c2ccc(OC(F)(F)F)cc2)cc1 | -2.39% | –
28 | CC(=O)OCC(=O)[C@@]12O[C@@H]1C[C@H]1[C@@H]3CC=C4C[C@@H](O)CC[C@]4(C)[C@H]3CC[C@@]12C | – | inactive
29 | CC#CCn1c(N2CCCC(N)C2)nc2c1c(=O)n(Cc1nc(C)c3ccccc3n1)c(=O)n2C (stereo unspecified) | – | inactive
30 | COc1ccc2c(NC(=O)Nc3cccc(C(F)(F)F)n3)ccnc2c1 | – | inactive
31 | CC(C)(C)c1ccc(C(=O)Nc2cn3cc(-n4ccnc4)ccc3n2)cc1 | 7.42% | –
32 | CCOC(=O)N1CCC(N2CCC[C@@H](NC(=O)c3ccccc3C)C2)CC1 | 8.62% | –
33 | Cc1nc(C(=O)N2CCC[C@H]2Cc2nnc(-c3ccccc3)o2)c(-c2ccccc2F)s1 | – | inactive
34 | CC(=O)c1c(C)cc2cccc(O)c2c1O[C@@H]1O[C@H](CO)[C@@H](O)[C@H](O)[C@H]1O | – | inactive
35 | CCCn1cc2c(nc(NC(=O)Nc3ccc(OC)cc3)n3nc(-c4ccco4)nc23)n1 | 9% | –
36 | O=C(O)c1cc(N(Cc2ccc(C3CCCCC3)cc2)C(=O)c2ccc(Oc3ccccc3)cc2)ccc1O | – | inactive
37 | COc1cc2nc(N3CCN(C(=O)COc4c(OC)cccc4C(C)C)CC3)nc(N)c2cc1OC | 8.96% | –
38 | CC(=O)C=C=C1C(C)(C)CC(O)CC1(C)O[C@@H]1O[C@H](CO[C@H]2OC[C@](O)(CO)[C@H]2O)[C@@H](O)[C@H](O)[C@H]1O (stereo partly specified) | – | inactive
39 | Cc1cc(C)c(-n2cc(C)c3c(Cl)nc(C)nc32)c(C)c1 | -3.82% | –
40 | O=[N+]([O-])c1ccc(Oc2ccc3c(c2)CCC(c2ccccc2)O3)nc1 (stereo unspecified) | -24.2% | –
41 | CC1(C)CC[C@]2(C(=O)O)[C@H](O)C[C@]3(C)C(=CCC4[C@@]5(C)CC[C@H](O[C@@H]6O[C@H](CO[C@@H]7OC[C@H](O)[C@H](O)[C@H]7O[C@@H]7OC[C@H](O)[C@H](O)[C@H]7O)[C@@H](O)[C@H](O)[C@H]6O)C(C)(C)C5CC[C@]43C)[C@@H]2C1 (stereo partly specified) | – | inactive
